# AmpC detergent: qHTS Inhibitors of AmpC Beta-Lactamase (assay with detergent) | AmpC hydrolysis of nitrocefin, absorbance 480 nm, 0.01% Triton | 0.041% of 370,000 active | P00811 | Potency, µM (titrated, usually from 114 µM), without a hit: top-dose activity change, negative = inhibition, usual class: inhibitors;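 further: potency means the concentration at half of the fitted maximal effect; 0% = no-compound wells and -100% = no-enzyme wells; nearly all actives have a fitted effect of over 25% in size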
# Target sequence (P00811 whole entry, looked up): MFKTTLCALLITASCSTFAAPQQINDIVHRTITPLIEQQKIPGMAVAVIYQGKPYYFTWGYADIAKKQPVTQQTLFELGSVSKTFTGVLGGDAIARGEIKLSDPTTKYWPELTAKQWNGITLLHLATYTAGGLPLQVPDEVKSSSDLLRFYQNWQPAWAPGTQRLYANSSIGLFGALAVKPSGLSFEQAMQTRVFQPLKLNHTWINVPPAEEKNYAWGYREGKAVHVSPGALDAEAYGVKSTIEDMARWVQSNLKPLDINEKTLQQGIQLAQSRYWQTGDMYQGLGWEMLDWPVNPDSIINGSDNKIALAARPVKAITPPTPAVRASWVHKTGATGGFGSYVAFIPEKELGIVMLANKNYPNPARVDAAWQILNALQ
#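 20 mM phosphate pH 7.0 + 0.01% (detergent screen) or 0.0001% Triton X-100; 5.3 nM AmpC reagent; cpd preinc 15 min RT; nitrocefin (800 uM stock) to start; A480 q20 s × 4 min; Activity was normalised to no-enzyme and no-compound control wells.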
# AmpC no deterg: qHTS Inhibitors of AmpC Beta-Lactamase (assay without detergent) | AID 485341, 2010 | 0.52% of 330,000 active | AmpC nitrocefin hydrolysis, absorbance 480 nm, 0.0001% Triton | P00811 | Potency, µM (series often up to 57.1 µM), for the others: top-dose activity change, negative = inhibition, hits mostly inhibitors;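 further: potency means the concentration at half of the fitted maximal effect; plate controls were no compound for no effect and no enzyme for full effect; nearly all actives have a fitted effect of over 20% in size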
#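 AmpC (5.3 nM in the dispensed reagent) in 20 mM phosphate pH 7.0 with 0.01% (detergent screen) or 0.0001% Triton X-100 was preincubated with compounds for 15 min at room temperature. Nitrocefin was then added from an 800 uM solution, and hydrolysis was followed at 480 nm.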
# SARS PLP yeast: qHTS of Yeast-based Assay for SARS-CoV PLP. 0.19% of 330,000 active. Potency, µM (top dose mostly 32.9 µM), without a hit: at the highest dose activity, positive = growth rescue, most hits filed as activators. AID 485353, 2010. S. cerevisiae expressing SARS-CoV PLpro, growth rescue; calls by dose curve; further: potency means the concentration at half of the fitted maximal effect; 0% is about no effect; nearly all actives have a fitted effect of over 55% in size
# Shiga inhibitor: A qHTS for Small Molecule Inhibitors of Shiga Toxin; Vero cells, Shiga toxin protein synthesis inhibition reporter; inhibition, % at 38.7 µM; 9.2% of 290,000 active; in the data active means inhibition mostly above about 28%, no sharp cut-off; inactive means mostly below about 43%; further: 0% is about no effect
# Cycloheximide cs: Cycloheximide Counterscreen for Small Molecule Inhibitors of Shiga Toxin; cell reporter, cycloheximide protein synthesis inhibition counterscreen; max response, %; 12% of 300,000 active; AID 2314, 2010; in the data active means max response mostly above about 13%, no sharp cut-off; inactive means mostly below about 14%; further: read at 38.3 µM for the half of the compounds with a filed dose; 0% is about no effect
# AMA1 RON2 block: qHTS for Inhibitors of AMA1-RON; Towards Development of Antimalarial Drug Lead: Primary Screen; Plasmodium falciparum AMA1 (3D7) - RON2 peptide interaction; AlphaScreen AMA1-biotinylated RON2 peptide binding; Potency, µM (highest dose often 58.2 µM), for inactives: at the top dose activity change, negative = inhibition, most hits filed as inhibitors; 0.2% of 360,000 active; AID 720542, 2013;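 further: potency means the concentration at half of the fitted maximal effect; 0% = vehicle wells and -100% = peptide control; nearly all actives have a fitted effect of over 45% in size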
#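 AMA1 (3D7) with his tag at 25 nM final met compounds first, then biotinylated RON2 peptide at 25 nM; detection used donor plus acceptor beads, 10 µg/mL apiece, read by AlphaScreen after 30 min at room temperature.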
# * = called active by the depositor; ? = inconclusive; . = no result shown; ! = a repeat was not active; [ ] = dose if it differs, or a comment. This excerpt belongs to a sample that is enriched for hits. Unless noted, the call rests on the fitted dose curve; in most records, active means well fitted curve in the direction sought with a large enough effect; inconclusive means small, poorly fitted or top-dose-only effect, or another doubt; inactive means no such curve, though single readings can be large; an effect the other way counts as inactive or inconclusive.
SMILES,AmpC detergent,AmpC no deterg,SARS PLP yeast,Shiga inhibitor,Cycloheximide cs,AMA1 RON2 block
Cc1ccc(NC(=O)CN(C)S(=O)(=O)c2ccc(Br)s2)cc1F,-12.6%,-34.6%,17.0%,43.9*,20.7*,5.2%
O=C(CSc1nnc(CNC(=O)c2ccccc2F)o1)NCC1CCCO1 (stereo not given),-2.6%,-3.3%,8.4%,34.9,3.8,18.4%
O=C(CN1CCOCC1)N/N=C/c1ccc(C(=O)O)cc1,0.9%,0.0%,2.9%,84.8*,52.9*,12.8%
O=C(c1ccc2c(c1)OCO2)N1CCc2ccccc21,0.4%,-16.6%,0.9%,58.7*,29.2,-15.4%
CN(C)S(=O)(=O)c1ccc(NC(=O)c2ccccn2)cc1,-3.8%,-9.9%,-1.1%,112.1*,33.7*,2.6%
Nc1cc2nc3ccccc3oc-2cc1=O,-3.0%,-43.2%,-6.2%,41.6*,28.1*,-2.6%
Cc1cccc(OCc2nc(C)cc(=O)[nH]2)c1,-7.1%,-15.6%,-6.8%,18.1,-0.1,-22.3%
CCC/C(C)=N/NC(=O)c1ccccc1O,5.7%,-27.0%,-0.1%,104.8*,27.5*,-3.0%[2.32 µM]
O=C(CCS(=O)(=O)c1cccs1)N1CCCC1,-0.7%,-10.7%,0.1%,63.0*,17.8*,0.1%
O=C1NC[C@H](CC2CCCCC2)N(CCc2cccc3ccccc23)C1=O,.,.,.,.,.,-2.5%
COc1cc(Cl)ccc1OCc1cc(C(=O)N2C[C@H]3CC[C@H]2C3)no1,1.5%,56.5%,-1.5%,107.8*,54.9*,-4.6%
COc1ccccc1CNC(=O)CSc1nnc(C)c2c(C)n(-c3ccccc3)nc12,-2.1%,.,.,.,.,.
COc1cccc(-c2nc(N)nc(SC)c2C#N)c1,4.1%,-29.1%,0.1%,31.1,13.7*,13.0%
O=C(Cn1c(=O)n(Cc2ccco2)c(=O)c2ccccc21)Nc1cccc(Cl)c1,?,-57.1%,8.9%,30.5*,22.9*,2.5%
Cc1c2cnn(CC(=O)N3CCN(c4ncccn4)CC3)c(=O)c2c(C)n1Cc1ccc(F)cc1,-5.1%,2.3%,0.4%,-9.0,-5.2,.
CCOc1ccc(CN(C)CC(=O)NNC(=O)c2ccc(Cl)cc2)cc1OC,1.8%,-7.7%,-24.7%,-4.0,-1.7,14.3%[2.32 µM]
N#C/C(=N\Nc1cccc([N+](=O)[O-])c1)C(=O)c1ccc(Br)cc1,-6.8%,?,-3.3%,9.9,1.5,-10.9%
CC1CCCCN1S(=O)(=O)c1ccc(C(=O)Nc2sccc2C(N)=O)cc1 (stereo not given),?,-4.2%,-39.2%,60.1*,55.9*,-8.3%
CCn1c(SCc2nc3ccccc3s2)nnc1-c1ccccc1,-12.9%,-9.4%,9.8%,61.2*,28.1*,4.6%
COC(=O)c1cccnc1N1CCN(c2ccccc2F)CC1,4.3%,0.159µM*,-2.1%,7.1,8.1,24.9%
O=C(N/N=C/c1cn(-c2ccccc2)nc1-c1cc2ccccc2o1)c1cccnc1,4.9%,-20.4%,-6.9%,106.0*,52.5*,5.4%
COc1cc([N+](=O)[O-])cc(/C=N/NC(=O)C(O)(c2ccccc2)c2ccccc2)c1O,?,-33.4%,?,-9.5,-2.5,9.7%
CC(=O)N1CCN(c2ccc(NC(=O)c3ccccc3)cc2)CC1,-6.2%,-5.4%,-13.9%,39.3*,22.8*,-0.5%
S=C(NCCc1ccccn1)NC1CC2CCC1C2 (stereo not given),1.0%,-8.3%,9.4%,42.8,26.6*,-10.6%
Cc1ccc(C)n1-c1ccc(-n2cnnn2)cc1,?,-3.0%,-0.1%,-4.1,-4.3,8.9%
SMILES,AmpC detergent,AmpC no deterg,SARS PLP yeast,Shiga inhibitor,Cycloheximide cs,AMA1 RON2 block
Nc1nc2ccc(Cl)cc2o1,.,.,.,.,.,20.1%
Nc1c(Cl)cc(C2=NCCn3c2c2ccc([N+](=O)[O-])cc2[n+]3[O-])cc1Cl,-4.6%,-5.3%,1.1%,.,.,26.0%
CCOc1ccc2[nH]c(=O)c(CN(Cc3cccs3)C(CC)c3nnnn3C(C)(C)CC)cc2c1 (stereo not given),?,-47.6%,1.7%,-9.0,-2.7,-2.5%
O=C(OCc1nc2ccccc2s1)c1ccco1,1.6%,-23.2%,0.0%,90.4*,36.4*,14.3%
O=c1[nH]nc(-c2ccccc2)cc1-c1ccccc1,.,.,.,.,.,-7.7%
Cc1ccc(/C=N/NC(=O)c2ccc3nc[nH]c3c2)s1,?,-35.8%,3.1%,41.8,21.3,23.3%
Cc1ccc(Cl)c(Cn2cnc3c(cnn3C(C)(C)C)c2=O)c1F,6.5%,3.6%,-1.7%,.,.,.
CCOc1ccc(C(=S)NC2CCCCC2)cc1,6.3%,-20.4%,3.5%,139.4*,52.4*,-5.5%
COc1ccc2c(c1)O[C@@H](c1ccc3c(c1)OCO3)[C@H](OC(=O)Nc1cc(OC)c(OC)c(OC)c1)C2=O,-1.0%,61.9%,3.7%,36.5*,14.5*,.
O=C(COc1ccc(Cl)cc1)OCC(=O)N1CCCc2ccccc21,0.8%,-8.8%,1.6%,9.5,-2.7,-8.9%
O=C(O)CC(CC(=O)O)n1cccc1,.,.,.,.,.,3.6%
Cc1cccc(OCC2=N/C(=C\N(C)C)C(=O)O2)c1,?,-23.7%,4.5%,41.0,21.5*,-6.3%
CN(C(=O)COc1ccc(Cl)cc1)c1nnc(C23CC4CC(CC(C4)C2)C3)s1,1.5%,-11.6%,0.7%,-4.1,-2.1,.
CN1CCN(c2ncnc3c2cnn3-c2ccc(Cl)cc2)CC1,?,-0.6%,-10.1%,66.2*,42.1*,-4.8%
CNC(=O)CC(C(=O)O)c1ccc(OC(C)C)cc1 (stereo not given),-3.6%,-7.1%,3.2%,1.4,-1.3,-1.8%
CC1(C)CC2CC(C)(CN2C(=O)c2cc(-c3ccccc3)on2)C1 (stereo not given),1.1%,41.0%,-5.2%,-5.1,2.2,-19.8%
CC1CCCC(C)N1C(=O)c1cc(-c2ccc(Cl)c(Cl)c2)on1 (stereo not given),?,-16.5%,3.8%,1.9,-1.5,19.2%
C/C(=N\NC(=O)CC#N)c1cc2ccccc2oc1=O,9.2%,-11.3%,3.4%,29.5*,16.3*,92.5%
COc1ccc(NC(=O)CSc2nc(N)c(C#N)cc2C#N)cc1,-0.9%,-22.5%,8.0%,-11.7,1.6,33.8%
O=C(Nc1cccc(C(=O)OCc2cc(=O)n3nc(C4CC4)sc3n2)c1)c1cccc(Cl)c1,-2.6%,.,.,.,.,.
CC(C)(C)n1ncc2c(=O)n(CC(=O)N3CCCCC3)cnc21,7.2%,-19.0%,0.5%,17.5,15.3,-4.5%
CCCOc1ccc(C(=O)N2CCN(Cc3ccc4c(c3)OCO4)CC2)cc1,-13.4%,108.6%,-7.3%,2.2,1.8,-17.6%
